Screens: PubChem, National Center for Advancing Translational Sciences (NCATS)
Many of the other results were omitted from the sample, so hits are more common in it than they were.
Shiga toxin inh: inhibitors of Shiga toxin in Vero cells; hit rate 9.2% among 290,000; Vero cells, Shiga toxin protein synthesis inhibition reporter; inhibition, % at 38.7 µM; in the data active = inhibition mostly above about 28%, no sharp cut-off; inactive = mostly below about 43%; note: 0% is about no effect
CHX counter: counter-screen hit for Shiga toxin inhibitors, cycloheximide; cell reporter, cycloheximide protein synthesis inhibition counterscreen; max response, %; hit rate 12% among 300,000; in the data active = max response mostly above about 13%, no sharp cut-off; inactive = mostly below about 14%; note: read at 38.3 µM for the half of the compounds with a filed dose; 0% is about no effect
LASV entry inh: blocks Lassa virus binding to or entry into cells | Lassa virus pseudotype entry inhibition, cell reporter | Potency, µM (series often up to 37.9 µM), inactives show at the highest dose activity change, negative = inhibition, usual class: inhibitors | hit rate 1.2% among 300,000 | AID 540256; calls by dose curve; tested in HEK293 cells; note: potency is the fitted concentration of half-maximal effect; % is set by controls: 0 for no effect and ±100 for the full control effect; nearly all actives have a fitted effect of over 50% in size
Vaccinia mCherry: vaccinia inhibition (mCherry reporter) | Vaccinia virus mCherry reporter infection, fluorescence | Potency, µM (doses to about 36.5 µM), for inactives: top-dose activity change, negative = inhibition, usual class: inhibitors | hit rate 0.63% among 310,000 | AID 720579; calls by dose curve; tested in A549 cells; note: potency is the fitted concentration of half-maximal effect; % is set by controls: 0 for no effect and ±100 for the full control effect; nearly all actives have a fitted effect of over 35% in size
VACV Venus inh: inhibitors of vaccinia virus (Venus reporter); Potency, µM (highest dose often 36.5 µM), for the others: at the highest dose activity change, negative = inhibition, hits mostly inhibitors; hit rate 0.46% among 330,000; Vaccinia virus Venus reporter expression, fluorescence; calls by dose curve; tested in A549 cells; note: potency is the fitted concentration of half-maximal effect; % is set by controls: 0 for no effect and ±100 for the full control effect; nearly all actives have a fitted effect of over 30% in size
Marburg entry inh: inhibitors of Marburg virus binding or cell entry. Marburg virus pseudotyped entry inhibition, cell reporter. hit rate 1.8% among 300,000. AID 540276. Potency, µM (series often up to 37.8 µM), for inactives: at the highest dose activity change, negative = inhibition, hits mostly inhibitors; calls by dose curve; tested in HEK293 cells; note: potency is the fitted concentration of half-maximal effect; % is set by controls: 0 for no effect and ±100 for the full control effect
* hit, by the source's call; [ ] = dose if it differs, or a comment.

Results for Cc1nc(C(=O)N2CCc3c([nH]c4ccccc34)C2c2cc(F)ccc2F)cs1 (stereo not given) ?
Shiga toxin inh: 40*; CHX counter: 24*; LASV entry inh: inconclusive; Vaccinia mCherry: inconclusive; VACV Venus inh: -11%; Marburg entry inh: inconclusive

How did O=[N+]([O-])c1ccccc1N/N=C\c1ccccc1Cl do in these assays?
Shiga toxin inh: 41*; CHX counter: 26*; LASV entry inh: inconclusive; Vaccinia mCherry: -3%; VACV Venus inh: -18%; Marburg entry inh: inconclusive

Results for CCOC(=O)C1CCCN(C(=O)c2ccc(NC(=O)CC3SC(N4CCCC4)=NC3=O)cc2)C1 (stereo not given) ?
LASV entry inh: 26%; Vaccinia mCherry: -19%; VACV Venus inh: -4%; Marburg entry inh: -6%[46.1 µM]

Results for Cc1ccc2nc(Cl)c3cc(C(=O)N(CCN(C)C)Cc4ccco4)sc3c2c1 ?
Shiga toxin inh: -46; CHX counter: -16; LASV entry inh: -27%; Vaccinia mCherry: inconclusive; VACV Venus inh: inconclusive; Marburg entry inh: inconclusive

Results for COc1ccc(OC)c(CNC(=O)c2cc3c(=O)oc4ccc(C)cc4c3s2)c1 ?
LASV entry inh: -2%[46.1 µM]; Vaccinia mCherry: -8%; VACV Venus inh: -9%; Marburg entry inh: 22%[46.1 µM]

Results for Cc1cc(NC(=O)COC(=O)C2CC(=O)N(c3ccc(Cl)cc3)C2)no1 (stereo not given) ?
Shiga toxin inh: -5; CHX counter: -4; LASV entry inh: 2%[46.1 µM]; Vaccinia mCherry: -17%; VACV Venus inh: -4%; Marburg entry inh: -1%[46.1 µM]

Results for CC(=O)c1ccc(OCc2cc(C(=O)N3CCC[C@H]3CO)no2)cc1 ?
Shiga toxin inh: 17; CHX counter: 11

How did CCc1ccc(OCC(=O)NNC(=O)c2cnccn2)c(Br)c1 do in these assays?
Shiga toxin inh: 39*; CHX counter: 18*

What do the screens show for `Cc1ccc(C(=O)OCC(=O)Nc2ccc3c(c2)OCO3)cc1S(=O)(=O)N1CCOCC1`?
Shiga toxin inh: -11; CHX counter: -1; LASV entry inh: inconclusive; Vaccinia mCherry: inactive; VACV Venus inh: -4%; Marburg entry inh: -27%[46.1 µM]

Results for CC(=O)N1CCN(c2ccc(NC(=O)c3cc(Cl)ccc3Cl)cc2)CC1 ?
CHX counter: -3

Results for CCCCC(=O)Nc1cccc(NC(=O)CC)c1 ?
Shiga toxin inh: -5; CHX counter: 2; LASV entry inh: inconclusive; Vaccinia mCherry: 4%; VACV Venus inh: -8%; Marburg entry inh: -1%[46.1 µM]

Results for Cc1cccc(CN2C(=O)c3ccccc3Sc3ccc(C(=O)NCc4cccs4)cc32)c1 ?
LASV entry inh: -29%[46.1 µM]; Vaccinia mCherry: -13%; VACV Venus inh: -5%

Results for CC(C)[C@@]1(NC(=O)[C@@H]2C[C@@H]3c4cccc5[nH]cc(c45)C[C@H]3N(C)C2)O[C@@]2(O)C3CCCN3C(=O)[C@H](Cc3ccccc3)N2C1=O (stereo not given in full) ?
LASV entry inh: -40%; Marburg entry inh: 5.6µM*

Results for CN(C)c1ccc(CNn2cnnc2SCc2ccccc2F)cc1 ?
Shiga toxin inh: 37*; CHX counter: 25*; LASV entry inh: 29%; Marburg entry inh: 18%

Results for O=C1Nc2ccc(Br)cc2C12OCCO2 ?
LASV entry inh: -6%; Vaccinia mCherry: inactive; VACV Venus inh: 2%; Marburg entry inh: -2%[46.1 µM]

How did O=C(COC(=O)c1ccccc1)NCCC1=CCCCC1 do in these assays?
Shiga toxin inh: 13; CHX counter: 14*; LASV entry inh: inconclusive; Vaccinia mCherry: inactive; VACV Venus inh: 2%; Marburg entry inh: -2%

Results for Cc1ccc2nc(/C(C#N)=C/c3ccc(-c4cccc([N+](=O)[O-])c4)o3)[nH]c2c1 ?
Shiga toxin inh: 13; CHX counter: 4; LASV entry inh: 2%; Vaccinia mCherry: 0%; VACV Venus inh: -16%; Marburg entry inh: 5%

Results for Cc1cc(Cl)ccc1C(=O)C1CCCN(C(=O)c2snnc2C)C1 (stereo not given) ?
Shiga toxin inh: 21; CHX counter: -2

What do the screens show for `O=C(NC(=S)Nc1ccc(CN2CCOCC2)cc1)c1cccc(F)c1`?
Shiga toxin inh: 25; CHX counter: 22*; LASV entry inh: inconclusive; Vaccinia mCherry: -10%; VACV Venus inh: 2%; Marburg entry inh: inconclusive

Results for COCCn1c(C)cc(O)c(C(c2cccc(F)c2)N2CCN(c3ccccc3)CC2)c1=O (stereo not given) ?
LASV entry inh: 22%[46.1 µM]; Vaccinia mCherry: -13%; VACV Venus inh: -10%

What do the screens show for `O=[N+]([O-])c1ccccc1N/N=C\c1ccccc1F`?
Shiga toxin inh: 51*; CHX counter: 48*; LASV entry inh: -16%; Vaccinia mCherry: -1%; VACV Venus inh: -2%; Marburg entry inh: inconclusive

Results for Cc1csc(NC(=O)c2ccc(S(=O)(=O)N3CCCC3)cc2)n1 ?
Shiga toxin inh: 39; CHX counter: 17*

Results for CCCCCCC[n+]1ccc(-c2cc[n+](CCCCCCC)cc2)cc1 ?
Shiga toxin inh: -2; CHX counter: -1; LASV entry inh: -27%; Vaccinia mCherry: inconclusive; VACV Venus inh: inconclusive; Marburg entry inh: inconclusive

How did CC(=Nc1ccccc1)C1=C(O)CC(C)(C)CC1=O do in these assays?
Shiga toxin inh: 45; CHX counter: 22*; LASV entry inh: -2%; Vaccinia mCherry: 0%; VACV Venus inh: 3%; Marburg entry inh: -11%[46.1 µM]

What do the screens show for `CCCN1CCC(=O)N([C@H](CSc2ccc(OC)cc2)c2ccccc2)CC1`?
Shiga toxin inh: 37*; CHX counter: 15*; Vaccinia mCherry: -9%; VACV Venus inh: -8%

Results for Cc1cc(C(=O)NC2Cc3ccccc3C2)c(C)o1 ?
Shiga toxin inh: 66*; CHX counter: 57*; Marburg entry inh: -1%

What do the screens show for `CC(=O)c1cccc(NC(=O)Cn2c(=O)oc3cc(S(=O)(=O)NC4CCCC4)ccc32)c1`?
Vaccinia mCherry: -14%; VACV Venus inh: -2%; Marburg entry inh: -4%[46.1 µM]

What do the screens show for `c1csc(-c2nc3nc4ccccc4nc3n2Cc2ccc3c(c2)OCO3)c1`?
Shiga toxin inh: 33*; CHX counter: 12*; LASV entry inh: inconclusive; Vaccinia mCherry: -17%; VACV Venus inh: -15%; Marburg entry inh: inconclusive

Results for O=C(OC1CNC(C#Cc2cc3ncnc(Nc4ccc5c(cnn5Cc5ccccc5)c4)c3s2)C1)N1CCOCC1 (stereo not given) ?
LASV entry inh: 1.3µM*

How did CCOc1ccc2nc(N3CCC(C(=O)NC4CCCCC4)CC3)sc2c1 do in these assays?
Shiga toxin inh: 16; CHX counter: 14

Results for OC(CN1CCN(c2ccccn2)CC1)Cn1c2ccc(Cl)cc2c2cc(Cl)ccc21 (stereo not given) ?
Shiga toxin inh: 32; CHX counter: 2; LASV entry inh: -19%; Vaccinia mCherry: inconclusive; VACV Venus inh: inconclusive; Marburg entry inh: inconclusive

How did O=c1cc(NCCO)c2ccccc2o1 do in these assays?
Shiga toxin inh: -2; CHX counter: -3; LASV entry inh: -3%; Vaccinia mCherry: inactive; VACV Venus inh: -9%; Marburg entry inh: 13%

How did CCC(C(=O)NC1CCCCC1)n1c(SCc2cccc(C)c2)nc2ccncc21 (stereo not given) do in these assays?
Shiga toxin inh: 21; CHX counter: 26*; LASV entry inh: 31%[46.1 µM]; Vaccinia mCherry: -8%; VACV Venus inh: inconclusive; Marburg entry inh: inconclusive

How did O=C(NCC1CCCO1)c1cc2ccccc2[nH]1 (stereo not given) do in these assays?
Shiga toxin inh: 121*; CHX counter: 15*; LASV entry inh: inconclusive; VACV Venus inh: -14%; Marburg entry inh: 17%
